# Measurements reported in PubChem BioAssay AID1345083 (National Center for Advancing Translational Sciences (NCATS), 2018).
# Screen size: about 94,000 compounds; about 6,200 (6.6%) were called active. Entries that show only a call come without a potency. Another 31% or so got no clear call; they are omitted. Calls come from the whole dose curve; as a rule, active = well fitted inhibition curve with a large enough effect; inconclusive = small, poorly fitted or top-dose-only effect; inactive = flat fitted curve, though single readings scatter. Many of the other results were omitted from the sample, so actives are more common in it than they were.
# Assay: Cytotoxic Profiling in HEK 293 Cell Line of Diverse Libraries Using Quantitative High-Throughput Screening; note: nearly all actives have a fitted effect of over 60% in size
# Conditions: HEK 293 viability, ATP luminescence (CellTiter-Glo), 48-72 h; series mostly up to 115 µM
# How it was run: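 HEK 293 cells at 250 cells/well were exposed to compounds by pintool transfer for 48 or 72 hr at 37 degree Celsius, 5% CO2. Viability was read as ATP-coupled luminescence with CellTiter-Glo after 10 min at room temperature.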
# Potency is the fitted concentration of half-maximal effect.
row,Compound,Potency
1,O=C1Nc2ccccc2CC12CCN(CC1CCCCC1)CC2,inactive
2,CC(=O)N1CCC2(CC1)CN(C(=O)Cc1cccc(Cl)c1)CCO2,inactive
3,COc1ccc2ccc(OCc3nc(C(=O)N4CCC(=O)NCC4C)co3)cc2c1 (stereo not given),44.7 µM (active)
4,CCCn1cc(C(=O)N2C[C@H](c3ccccc3)[C@@H](N)C2)c(C)n1,inactive
5,NC(=O)[C@@H]1C[C@H](Oc2ccccc2)CN1C(=O)Cc1cccc(F)c1,inactive
6,CNC(=O)[C@@H]1CN(C(=O)c2ccc(F)c(Cl)c2)C[C@H]1CO,inactive
7,Cn1ncc2c(C(=O)NCc3ccc4c(c3)OCO4)cc(-c3ccc(Cl)nc3)nc21,inactive
8,Cc1noc(C)c1[S+](=O)([O-])NC1CCN(Cc2ccc(-c3ccsc3)cc2)C1 (stereo not given),39.8 µM (active)
9,COc1ncc(CN2CCc3ncc(C(=O)Nc4ccccc4)n3CC2)cn1,inactive
10,COc1ccc(-c2cccc(C(=O)NCc3cccc(Cl)c3)c2)nn1,79.4 µM (active)
11,Cc1noc([C@@H]2CC(F)(F)CN2C(=O)c2cc(C)on2)n1,inactive
12,Cc1noc(C)c1[S+](=O)([O-])N1CCC(C(=O)N2CCC(c3nc4ccncc4[nH]3)C2)CC1 (stereo not given),inactive
13,O=C([C@@H]1C[C@H](F)CN1C(=O)Nc1ccccc1)N1CCCCC1,inactive
14,CCCc1noc(-c2ccn3c(CNC(=O)c4ccc(N(C)C)cc4)nnc3c2)n1,inactive
15,COC(=O)[C@H](Cc1ccc(OC)cc1)NC(=O)[C@H]1CN(C(=O)c2cccnc2)CCN1C(=O)NC1CCCCC1,inactive
16,C=CCN1CCC2(CCC1=O)CN(Cc1ncc[nH]1)CCN2C (stereo not given),inactive
17,COCCn1ncc(N2CCCC(CC(=O)Nc3ccc(C)cc3)C2)cc1=O (stereo not given),inactive
18,O=C1CC(c2nc(-c3ccc4nc[nH]c4c3)no2)CN1Cc1ccncc1 (stereo not given),inactive
19,O=C1CCN(C(=O)C2CCN(C(=O)CCCc3ccccc3)CC2)CCCCCCN1,inactive
20,Cc1cn2nc(C(=O)NCc3cccs3)cc2c(N2CCCC2)n1,inactive
21,COCC(=O)N1CCN(C(=O)c2cccc(-c3ccc(OC)nn3)c2)CC1,inactive
22,CC1CCC2(CC1)NC(=O)N(CC(=O)NCc1ccco1)C2=O (stereo not given),inactive
23,COc1cc2c(cc1C(=O)N1CCC3(CCCN(C)C3=O)C1)CCC2 (stereo not given),inactive
24,NCC(=O)N1Cc2ccccc2CC2(CCCCN2CC2CCOCC2)C1 (stereo not given),inactive
25,Cn1cc(CN2CC[C@H](c3nnc(-c4cccnc4)o3)C2)c2ccccc21,inactive
